Laboratory results from PubChem BioAssay AID489037 (National Center for Advancing Translational Sciences (NCATS), 2010).
Several values for one entry are separate records, joined by “and”; a condition that tells them apart may be missing. Identical values can stand only once. Results filed as inconclusive are left out. A number with no mark means an inactive call. Activity calls are given as the source filed them. Calls come from the whole dose curve; as a rule, active = well fitted inhibition curve with a large enough effect; inconclusive = small, poorly fitted or top-dose-only effect, or effect the other way; inactive = no such curve, though single readings can be large or run the other way.

Each compound was assayed against Nuclear receptor ROR-gamma (Mus musculus) (UniProt P51450) (assay: Secondary confirmation assay for inhibitors of ROR gamma transcriptional activity). Conditions: Drosophila S2 Gal4-RORgamma UAS-luciferase reporter, 20 h; series mostly up to 92.2 µM.
Nuclear receptor ROR-gamma (Mus musculus), sequence (P51450 whole entry, looked up, the tested form may be a part): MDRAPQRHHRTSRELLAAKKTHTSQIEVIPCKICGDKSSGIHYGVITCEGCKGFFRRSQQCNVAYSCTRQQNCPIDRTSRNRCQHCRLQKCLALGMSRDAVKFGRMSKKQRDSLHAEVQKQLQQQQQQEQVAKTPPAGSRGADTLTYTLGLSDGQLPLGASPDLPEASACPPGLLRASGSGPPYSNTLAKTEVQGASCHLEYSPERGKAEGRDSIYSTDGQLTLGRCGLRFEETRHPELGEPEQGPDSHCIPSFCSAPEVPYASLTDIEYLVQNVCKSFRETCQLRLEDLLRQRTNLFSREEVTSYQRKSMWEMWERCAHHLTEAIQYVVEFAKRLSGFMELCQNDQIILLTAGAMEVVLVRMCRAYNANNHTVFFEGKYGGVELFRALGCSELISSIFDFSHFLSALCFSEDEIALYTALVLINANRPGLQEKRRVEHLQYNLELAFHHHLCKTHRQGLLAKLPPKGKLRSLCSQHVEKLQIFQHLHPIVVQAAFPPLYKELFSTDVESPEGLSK
Outline: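 Drosophila Schneider cells stably expressing Gal4-DBD/ROR gamma fusion (metallothionein promoter) with UAS-Photinus luciferase reporter. Compound preincubated 1 hr, then copper sulfate 700 uM final added; 20 hr at ambient temperature, luminescence read.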

Compound	Potency	activity change, negative = inhibition
COc1cc(O)c(C(CC(=O)N2CCCC(C)C2)c2cccs2)c(OC)c1 (configuration not stated)	7.24 µM (active)	–
CCOC(=O)Cn1c(CN2CCc3ccccc3C2)nc2c1c(=O)n(C)c(=O)n2C	5.75 µM (active)	–
COc1ccc(-c2nnc(-c3ccc(N(C)C)cc3)o2)cc1	1.29 µM (active)	–
COc1cc(O)c(C(CC(=O)N2CCCC(C)C2)c2ccc3c(c2)OCO3)c(OC)c1 (configuration not stated)	3.63 µM (active) and 3.23 µM (active)	–
COc1cc(O)c(C(CC(=O)N2CCC(C)CC2)c2ccc(OC)c(OC)c2)c(OC)c1 (configuration not stated)	inactive	–
CCOC(=O)c1sc(NC(=O)c2cc3c(s2)CCC(C)C3)nc1C (configuration not stated)	0.144 µM (active)	–
COc1ccccc1C(CC(=O)Nc1ccc(F)cc1)c1ccccc1 (configuration not stated)	inactive	–
COc1cc(O)c(C(CC(=O)N2CCCCC2)c2ccc(C)cc2)c(OC)c1 (configuration not stated)	32.3 µM (active)	–
CCC1(CC)CCN(C(=O)CC(c2ccc3c(c2)OCO3)c2c(O)cc(OC)cc2OC)C1 (configuration not stated)	22.9 µM (active)	–
COc1cc(O)c(C(CC(=O)N2CCCC(C)C2)c2ccc3ccccc3c2)c(OC)c1 (configuration not stated)	5.75 µM (active)	–
COc1cc(O)c(C(CC(=O)N2CCCC(C)C2)c2ccccc2)c(OC)c1 (configuration not stated)	7.24 µM (active)	–
Cc1cc(C)nc(-n2nc(C)cc2NC(=O)CNC(C)c2ccccc2)n1 (configuration not stated)	5.75 µM (active)	–
CC1CCCN(C(=O)CC(c2ccccc2)c2ccc(O)cc2)C1 (configuration not stated)	inactive	–
CCOc1ccc(-c2cc(CCCC(=O)NCc3cccnc3)no2)cc1	0.724 µM (active)	–
CCOc1ncccc1C(=O)OCC(=O)Nc1ccc(-c2nc3ccc(C)cc3s2)cc1	0.407 µM (active)	–
CC(C)[C@H](NC(=O)C1CCN(C(=O)[C@@H]2CCCN2C(=O)OC(C)(C)C)CC1)C(=O)NCc1ccc(F)cc1	32.3 µM (active)	–
COc1cc(O)c(C(CC(=O)N(C)c2cccc(C)c2)c2ccc3c(c2)OCO3)c(OC)c1 (configuration not stated)	inactive	–
COc1cc(O)c(C(CC(=O)N2CCCC(C)C2)c2ccc(C(C)C)cc2)c(OC)c1 (configuration not stated)	14.4 µM (active)	–
COc1ccc2nc(NNC(=O)COc3ccccc3)sc2c1	4.57 µM (active)	–

Compound	Potency	activity change, negative = inhibition
COc1cc(O)c(C(CC(=O)N2CC(C)CC(C)C2)c2ccc(N(C)C)cc2)c(OC)c1 (configuration not stated)	2.88 µM (active)	–
COc1cc(O)c(C(CC(=O)N2CCCC(C)C2)c2ccccc2C)c(OC)c1 (configuration not stated)	7.24 µM (active)	–
COc1cc(O)c(C(CC(=O)N2CCCC(CO)C2)c2ccc3c(c2)OCO3)c(OC)c1 (configuration not stated)	inactive	–
CCn1cc(C(=O)O)c(=O)c2cnc(N3CCN(C(=S)NC(=O)c4ccccc4)CC3)nc21	11.5 µM (active)	–
COc1cc(O)c(C(CC(=O)N2CCCC(C)C2)c2ccc(OC)c(OC)c2)c(OC)c1 (configuration not stated)	9.11 µM (active)	–
Cc1ccc(C)c(/C=N/n2cc(-c3ccccc3)[nH]c2=S)c1	0.575 µM (active)	–
COc1cc(O)c(C(CC(=O)N2CCCC(CN3CCCCC3)C2)c2ccc3c(c2)OCO3)c(OC)c1 (configuration not stated)	inactive	–
Cc1cc(C)c2sc(NC(=O)c3ccc(N4C(=O)CCC4=O)cc3)nc2c1	0.229 µM (active)	–
CCOC(=O)c1sc(NC(=O)c2ccc(S(=O)(=O)N(C)C)cc2)nc1C	0.129 µM (active)	–
CC1CCCN(C(=O)CC(c2ccc3c(c2)OCO3)c2ccc(O)cc2O)C1 (configuration not stated)	inactive	–
CC1CCCN(C(=O)CC(c2ccccc2)c2ccccc2O)C1 (configuration not stated)	inactive	–
COc1cc(O)c(C(CC(=O)N2CCCC(C(=O)c3ccccc3)C2)c2ccc3c(c2)OCO3)c(OC)c1 (configuration not stated)	inactive	–
COc1cc(C)nc(-n2nc(C)cc2OC)n1	3.23 µM (active)	–
CN1CCN(C(=O)CCN2C(=O)/C(=C\c3ccccc3F)SC2=S)CC1	18.2 µM (active)	–
Cc1cc(C)n(-c2nc(SCC(=O)O)c3c4c(sc3n2)CCCC4)n1	9.11 µM (active)	–
COCC1CCCCN1C(=O)c1cc(COc2ccc3ncccc3c2)on1 (configuration not stated)	11.5 µM (active)	–
CC1=C(\C=C/C(C)=C/C=C\C(C)=C\C(=O)O)C(C)(C)CCC1	–	-12.4% [at 20 µM]
C#CCOc1cc(OC)cc(OC)c1C(CC(=O)N1CCCC(C)C1)c1ccc2c(c1)OCO2 (configuration not stated)	9.11 µM (active)	–
